Columns and labels:
Experiment in all cases: PBM binding z-score (relative to random genomic background probes); higher = stronger binding; sequences stand for … in GC…GCGATTGACAGCGTAGAATGAAGG
[1] = test system: FXR:RXRa (NR concentration 270 nM, RXRa partner concentration 90 nM)
Method in brief: (§1)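 Binding z-scores take random background probes as their reference. They come from custom Agilent 4×180K protein-binding microarrays incubated 1 h with ligand-free nuclear receptor dimers, with antibodies against each partner (one per run) detecting binding. Scanned fluorescence was regression-normalized.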

[2] = test system: LXRa:RXRa (NR concentration 270 nM, RXRa partner concentration 90 nM)
Method in brief: as §1

[3] = test system: LXRa homodimer (NR concentration 270 nM)
Method in brief: as §1

[4] = test system: LXRb:RXRa (NR concentration 270 nM, RXRa partner concentration 90 nM)
Method in brief: as §1

[5] = test system: LXRb homodimer (NR concentration 270 nM)
Method in brief: as §1

[6] = test system: PPARa:RXRa (NR concentration 270 nM, RXRa partner concentration 90 nM)
Method in brief: as §1

[7] = test system: PPARg:RXRa (NR concentration 180 nM, RXRa partner concentration 90 nM)
Method in brief: as §1

[8] = test system: PPARg:RXRa 270nM:90nM, anti-RXR (NR concentration 270 nM, RXRa partner concentration 90 nM)
Method in brief: as §1

[9] = test system: PPARg:RXRa 30nM:10nM, anti-RXR (NR concentration 30 nM, RXRa partner concentration 10 nM)
Method in brief: as §1

[10] = test system: PPARg:RXRa 90nM:30nM, anti-RXR (NR concentration 90 nM, RXRa partner concentration 30 nM)
Method in brief: as §1

[11] = test system: PPARg:RXRa DBDmut IVT, anti-RXR (DBD mutation: RXRa K156A/R161A, NR concentration 270 nM, RXRa partner concentration 90 nM)
Method in brief: as §1

[12] = test system: PPARg:RXRa IVT, anti-PPARg (NR concentration 270 nM, RXRa partner concentration 90 nM)
Method in brief: as §1

[13] = test system: PPARg DBDmut:RXRa IVT, anti-PPARg (DBD mutation: PPARg1 K132A/R137A, NR concentration 270 nM, RXRa partner concentration 90 nM)
Method in brief: as §1

[14] = test system: PPARg DBDmut IVT, anti-PPARg (DBD mutation: PPARg1 K132A/R137A, NR concentration 270 nM)
Method in brief: as §1

[15] = test system: PPARg homodimer (NR concentration 180 nM)
Method in brief: as §1

[16] = test system: PXR:RXRa (NR concentration 270 nM, RXRa partner concentration 90 nM)
Method in brief: as §1

[17] = test system: PXR homodimer (NR concentration 270 nM)
Method in brief: as §1

[18] = test system: RARa:RXR (NR concentration 270 nM, RXRa partner concentration 90 nM)
Method in brief: as §1

[19] = test system: RARa homodimer (NR concentration 270 nM)
Method in brief: as §1

[20] = test system: RARb:RXRa (NR concentration 270 nM, RXRa partner concentration 90 nM)
Method in brief: as §1

Sequence	PBM binding z-score [1]	PBM binding z-score [2]	PBM binding z-score [3]	PBM binding z-score [4]	PBM binding z-score [5]	PBM binding z-score [6]	PBM binding z-score [7]	PBM binding z-score [8]	PBM binding z-score [9]	PBM binding z-score [10]	PBM binding z-score [11]	PBM binding z-score [12]	PBM binding z-score [13]	PBM binding z-score [14]	PBM binding z-score [15]	PBM binding z-score [16]	PBM binding z-score [17]	PBM binding z-score [18]	PBM binding z-score [19]	PBM binding z-score [20]
CGTCCAAGGTCAGCAGGTCAGTCAAAGCGACGTG	5.86	4.15	0.724	3.27	-0.456	4.84	4.14	4.59	0.878	3.11	2.82	3.69	0.0784	-0.246	3.64	3.71	0.514	4.81	0.95	5.08
GCTTCTAGATCAAGGTTAAGAAAGACTAAGCTAA	-0.054	0.652	-0.313	0.697	-0.427	1.58	0.749	1.77	0.224	1.13	0.942	0.862	-0.0506	0.106	0.0754	0.437	0.0298	0.885	-0.746	0.841
ACAGACAGGTGATGACGGTAACTCAGGCTATCAT	-0.347	-0.186	-0.31	-0.476	-0.424	-0.121	0.839	-0.227	-0.335	-0.0238	0.226	0.0775	-0.319	-0.184	-0.306	-0.319	-0.0472	-0.196	0.273	0.237
CAAACTAGGTCAAGGTCAACGTCGGTTTGTGCCA	6.57	5.33	3.32	4.35	0.922	6.21	9.59	8.11	6.56	8.58	8.4	8.81	6.29	2.23	4.73	5.27	1.97	5.42	2.12	5.36
ACTATTAGTTGCGACGAGGGCAACCGATAGGTTG	0.025	-0.176	-0.51	-0.131	-0.0376	0.201	0.576	0.00262	-0.168	0.0381	-0.375	0.286	0.385	0.517	0.166	0.401	-0.0266	0.277	0.0553	0.852
CCTACTGGGCCACGAAAGATCATTGATTCAGTGA	-0.333	-0.132	-0.275	-0.437	-0.666	0.946	1.67	1.31	0.112	0.519	5.69	5.25	0.632	-0.411	0.215	-0.421	-0.111	-0.0697	-0.401	0.211
CCGGCTGGGGCAAGGTTACCATAACGCACAGCCA	0.218	0.386	-0.338	0.353	-1.36	1.09	1.04	0.822	-0.299	0.627	-0.429	0.466	-1	-1.85	0.0716	0.337	-0.654	0.922	-0.728	1.64
CCTGGGAGGACAACAGGAGGTCAGAGCTGCCAGA	1.53	2.1	2.07	1.57	-0.371	2.15	0.479	0.597	-0.563	0.161	-0.657	0.776	-0.434	-1.21	1.8	2.12	0.631	2.3	1.11	2.95
TATACAGGGTCCAAGGCCAGAGTACGAATGTCGA	0.36	0.228	0.0779	0.18	1.02	0.314	0.93	0.625	0.686	0.795	-0.0833	0.889	1	0.775	0.44	0.336	0.699	0.0317	0.427	1.2
CCTACTGGGCCACGAAAGGTCAGTGATTCAGTGA	1.7	3.12	1.41	2.24	-0.661	3.53	3.77	3.87	1.03	2.79	4.86	5.84	1.69	0.78	3.12	3.42	0.0598	3.82	1.31	3.81
ATGGAAAGGTCGAAGGTGAGTATACCCACCCGAA	4.22	3.27	0.0491	2.82	0.401	4.71	4.84	5.14	2.3	4.32	-0.138	2.06	1.21	0.517	1.61	2.99	0.649	4.14	0.905	3.78
TCATATAGGTCATACAGGTGAAAGTCGGCATCTA	6.18	5.45	1.98	4.49	1.72	5.68	7.05	6.57	5.26	6.25	6.93	6.78	2.18	2.34	2.69	3.62	1.06	4.44	2.39	4.2
CCTTACGGGTCACGAGCTTATAGCACGACGAGCG	6.56	4.18	-0.258	3.49	-0.00639	5.9	6.33	6.04	2.64	4.89	3.78	4.75	2.37	2.07	3.27	3.85	-0.361	5.25	0.902	4.42
CCTTACGGATCACTCCAGGTTATAGCATCGGAGT	0.957	3.48	1.36	0.889	0.62	0.155	0.486	-0.0175	-0.194	-0.283	0.299	0.0369	0.0149	0.787	1	0.823	0.761	0.748	1.26	0.105
GGAACGAGGGCGAAGTTGATAGCATCTGTCGACG	-0.55	-0.447	-0.49	-0.637	-0.922	1.42	2.91	4.71	1.93	4.02	1.27	1.23	0.2	-0.848	0.0285	-0.347	-0.365	-0.254	-0.834	0.606

— the supplement of paper PMC6555819
